The source of these data is PubChem BioAssay AID1851 (National Center for Advancing Translational Sciences (NCATS), 2009).

Molecules are shown by their SMILES. In all, about 16,000 compounds went through this assay and about 5,700 (36%) were called active. About 24% were inconclusive and are not listed. Calls come from the whole dose curve; as a rule, active = well fitted curve in the direction sought with a large enough effect; inconclusive = small, poorly fitted or top-dose-only effect, or effect the other way; inactive = no such curve, though single readings can be large or run the other way. The list shows a part of the results.
% is set by controls: 0 for no effect and ±100 for the full control effect.

The target of the assay is Cytochrome P450 1A2 (Homo sapiens) (UniProt P05177). The experiment in a line: Cytochrome panel assay with activity outcomes. The conditions noted are these: recombinant CYP, pro-luciferin dealkylation, luminescence, p450-cyp1a2; series mostly up to 57.1 µM; activity, negative = inhibition: at the top concentration.
Cytochrome P450 1A2 (Homo sapiens), sequence (P05177 whole entry, looked up): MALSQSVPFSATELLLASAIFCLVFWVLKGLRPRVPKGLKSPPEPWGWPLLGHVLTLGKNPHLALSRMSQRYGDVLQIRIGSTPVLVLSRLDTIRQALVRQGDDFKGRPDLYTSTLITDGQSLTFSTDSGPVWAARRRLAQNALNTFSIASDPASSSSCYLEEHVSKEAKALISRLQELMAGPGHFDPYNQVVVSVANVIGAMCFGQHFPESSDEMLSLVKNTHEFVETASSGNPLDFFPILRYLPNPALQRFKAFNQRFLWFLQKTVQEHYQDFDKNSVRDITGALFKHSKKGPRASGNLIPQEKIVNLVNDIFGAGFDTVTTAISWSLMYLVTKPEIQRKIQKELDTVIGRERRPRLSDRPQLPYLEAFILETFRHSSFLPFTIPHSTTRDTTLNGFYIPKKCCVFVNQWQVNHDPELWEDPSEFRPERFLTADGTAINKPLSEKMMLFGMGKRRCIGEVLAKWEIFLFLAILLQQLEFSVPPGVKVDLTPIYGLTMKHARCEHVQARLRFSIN
As to `CC(=O)OCC(=O)[C@@]1(O)CC[C@@H]2[C@H]3CCC4=CC(=O)CC[C@]4(C)[C@]3(F)[C@@H](O)C[C@@]21C`, the activity, negative = inhibition was -5.93% [at 25.6 µM] (inactive).
For `CCC[C@H](Sc1nc(N)nc2nc[nH]c12)C(=O)O`, the activity, negative = inhibition is -9.79% [at 11.4 µM] (inactive).
For `COCCn1c(=O)c(C)nc2cnc(Nc3cccc(OC)c3)nc21`, the half-maximal activity concentration (AC50) is 1 µM (active).
Consider `Cc1ccc(OCC(=O)N2CCN(c3ccc([N+](=O)[O-])c(N4CCOCC4)c3)CC2)cc1`, for which the “activity, negative = inhibition” value was -14% (inactive).
As for `O=C(Nc1ccc(-n2nncc2-c2ccco2)cc1)c1ccc(F)cc1`, the “activity, negative = inhibition” value is -24.2% (inactive).
In the case of `COc1ccc(-c2ccc(C(=S)N3CCN(C(C)=O)CC3)o2)cc1`, the AC50 is 2.24 µM (active).
In the case of `COc1ccc(-c2cc(-c3c(O)c(OC)c4occc4c3OC)[nH]n2)cc1OC`, the AC50 was 6.31 µM (active).
In the case of `Cn1cc(-c2nc3cnc(N4CCNCC4)nc3n(-c3ccccc3)c2=O)c2ccccc21`, the AC50 was 15.8 µM (active).
The same measure, in the same setting: as for `C[N+](C)(C)c1cc2c(nn1)Nc1ccccc1S2`, the figure is 2 µM (active).
Consider `Clc1ccc(Cn2c(-c3cccnc3Cl)nc3ccccc32)c(Cl)c1`, for which the AC50 is 12.6 µM (active).
On to `O=C1C=C(c2cccs2)CC(c2cccs2)C1n1cnc([N+](=O)[O-])c1` (centres undefined), for which the AC50 was 3.16 µM (active).
For `COC(=O)c1ccccc1NC(=O)c1c(Br)cnn1C`, the AC50 was 0.891 µM (active).
Regarding `COc1cc(-c2nnc(SCC3(c4ccccc4)OCCO3)o2)cc(OC)c1OC`, the AC50 was 12.6 µM (active).
On to `CCc1nc2c(c(SC)nn2-c2ccccc2)c(N)c1C(=O)OC`, for which the AC50 was 0.631 µM (active).
For the compound `CC1=CC(=O)c2ccccc2C1=O`, the AC50 is 0.158 µM (active).
With `COc1cc(/C=C(\C#N)c2nc3c(s2)CC(C)CC3)ccc1O` (centres undefined), the half-maximal activity concentration (AC50) is 1.12 µM (active).
On to `CS(=O)(=O)N1CCC2(CCN(C(=O)Nc3cccc(C#N)c3)CC2)CC1`, for which the “activity, negative = inhibition” value was 3.5% (inactive).
Consider `COc1ccc(N2CCN(C(=N)/C(C(C)=O)=C(\C)O)CC2)cc1`, for which the “activity, negative = inhibition” value is -6.13% (inactive).
Consider `Cc1ccccc1C(=O)N1CCN(c2ccc([N+](=O)[O-])c(N3CCOCC3)c2)CC1`, for which the “activity, negative = inhibition” value was -5.63% (inactive).
Take `Cc1ccc(S(=O)(=O)N[C@H]2COC(=O)[C@@H](C)COC(=O)[C@H](C)NC(=O)C/C=C\[C@H]2C)cc1`: the activity, negative = inhibition was -11.4% [at 11.4 µM] (inactive).
Consider `Cc1ccc(C(=O)c2c[nH]c(C(=O)NCCCN3CCOCC3)c2)cc1`, for which the “activity, negative = inhibition” value is -13.6% (inactive).
On to `COC(=O)c1ccc(NC(=O)C2CCCCC2C(=O)O)cc1` (centres undefined), for which the “activity, negative = inhibition” value was 11.3% (inactive).
Regarding `CN(C)CCCNc1cc(O)c2c(c1O)C(=O)c1ccccc1C2=O`, the activity, negative = inhibition is -23.1% [at 2.29 µM] (inactive).
As for `C=CC[C@H](N)C(=O)O`, the “activity, negative = inhibition” value was -2.54% (inactive).
The same measure, in the same setting: to `O=C(O)[C@@H]1Cc2c([nH]c3ccccc23)[C@@H](CCCCO)N1` belongs -9.61% [at 2.29 µM] (inactive).
Turning to `Oc1ccc(OCc2ccccc2)cc1`, the AC50 is 1.58 µM (active).
For the compound `CC(C)NC(=O)N1CCCC2(CCN(S(=O)(=O)c3ccccc3)CC2)C1`, the “activity, negative = inhibition” value is -2.13% (inactive).
In the case of `NCCCCCCNS(=O)(=O)c1cccc2c(Cl)cccc12`, the AC50 was 7.94 µM (active).
Turning to `OCC1CCCN(Cc2ccc(-c3ccccc3)cc2)C1` (centres undefined), the “activity, negative = inhibition” value was -18.3% (inactive).
On the same count and under the same terms, as for `CSc1ccccc1N1CCN(C(=O)Nc2ccc3c(c2)NC(=O)CO3)CC1`, the figure is -15.6% (inactive); as for `O=P(O)(O)CCP(=O)(c1ccccc1)c1ccccc1`, -3.7% (inactive).
Take `CCc1cc2c(nc1CC)CCN(CC/C(C)=N/O[C@@H](C)CN1CCCc3nc(C)c(C)cc31)C2`: the activity, negative = inhibition was 5.54% [at 11.4 µM] (inactive).
Regarding `CO[C@H]1[C@H](O[C@H]2O[C@@H](C)[C@@H](O[C@@H]3C[C@](C)(O)[C@H](OC(=O)CC(C)C)[C@H](C)O3)[C@@H](N(C)C)[C@@H]2O)[C@@H](CC=O)C[C@@H](C)[C@@H](O)/C=C\C=C/C[C@@H](C)OC(=O)C[C@H]1OC(C)=O`, the activity, negative = inhibition is 2.24% [at 25.6 µM] (inactive).
As to `O=C(NC1CCCCCC1)c1cccs1`, the AC50 is 5.01 µM (active).
For the compound `O=C(O)C1CCCCC1C(=O)Nc1ccccc1Cl` (centres undefined), the “activity, negative = inhibition” value was -11.2% (inactive).
Take `CC1(C)Oc2ccc(NC(=O)c3ccco3)cc2O1`: the AC50 is 5.01 µM (active).
Consider `Oc1cc(O)c2c(c1)O[C@@H](c1ccc(O)c(O)c1)[C@H](O[C@@]1(c3cc(O)c(O)c(O)c3)Oc3cc(O)cc(O)c3[C@H](O)[C@@H]1O)C2`, for which the activity, negative = inhibition was -13.3% [at 11.4 µM] (inactive).
For `O=C(O)CCCCCNC(=O)c1ccccc1Br`, the “activity, negative = inhibition” value was 1.98% (inactive).
Consider `O=C(O)C1=CC(=C(c2ccc(O)c(C(=O)O)c2)c2ccc(O)c(C(=O)O)c2)C=CC1=O`, for which the AC50 was 10 µM (active).
Regarding `CN(CCc1ccc(Cl)c(Cl)c1)CCN1CCCCCC1`, the AC50 was 31.6 µM (active).
As for `NC(=O)/C(=N\O)c1ccccc1`, the “activity, negative = inhibition” value was 2.26% (inactive).
Turning to `CSc1nc(-c2ccc(C)cc2)[nH]c1S(=O)(=O)c1ccccc1`, the AC50 is 14.1 µM (active).
With `Cc1cccc(C(=O)NC(=S)N2CCN(C)CC2)c1`, the “activity, negative = inhibition” value is -21.4% (inactive).
For the compound `COc1cccc(/C=N/NC(=O)c2c(-c3ccccc3)noc2C)c1`, the “activity, negative = inhibition” value was -18.4% (inactive).
Still for that read-out and setting: to `Cc1ccccc1OCC(=O)OC1CCN(C)CC1` belongs 5.7% (inactive).
As for `O=C(O)c1ccccc1-c1ccccc1C(=O)Nc1ccc2c(c1)Cc1ccccc1-2`, the “activity, negative = inhibition” value is -7.14% [at 2.29 µM] (inactive).
As to `Cc1ccc(/C=C2\OC(=O)c3ccccc32)cc1`, the AC50 was 0.794 µM (active).
For `Cc1nnc(-c2cnn(-c3ccccc3)c2N)n1Cc1ccc(F)cc1`, the “activity, negative = inhibition” value is -27.2% (inactive).
As for `CCc1cc2c(=O)c(-c3nc4ccccc4[nH]3)coc2cc1OC(=O)N1CCOCC1`, the “activity, negative = inhibition” value was -29.4% (inactive).
In the case of `CN(Cc1ccco1)c1nc(-c2cccc(C#N)c2)nc2ccccc12`, the AC50 was 0.1 µM (active).
Same read-out and setting: to `CCn1c(/C=C2/C(=O)N(C)c3ccccc32)nc2ccccc2c1=O` belongs 1 µM (active).
For `CC12CCC(C(=O)Nc3ncc([N+](=O)[O-])s3)(OC1=O)C2(C)C` (centres undefined), the “activity, negative = inhibition” value was 0.774% (inactive).
On to `c1ccc2sc(N3CCN(Cc4ccc5c(c4)OCO5)CC3)nc2c1`, for which the AC50 was 1 µM (active).
With `C=CCSc1nnc(-c2cc3c(C(F)(F)F)nn(C)c3s2)n1C`, the AC50 is 1.12 µM (active).
As for `CCc1ccc(Nc2ncccc2C#N)cc1`, the AC50 (usually the concentration at which the activity in the assay is half-maximal) is 1.26 µM (active).
On to `COCC(=O)N1CCC2(CC1)CN(C(=O)Nc1cccc(F)c1)C2`, for which the “activity, negative = inhibition” value is 2.7% (inactive).
Regarding `C[C@H]1CC(C)(C)C[C@@](OCCN2CCCCC2)(c2ccccc2)C1`, the activity, negative = inhibition is 0.209% [at 11.4 µM] (inactive).
In the case of `Cc1cc2c(c(=O)o1)[C@H](O)[C@H]1O[C@@H]1C2=O`, the activity, negative = inhibition is 2.69% [at 11.4 µM] (inactive).
As to `CSc1nc(N)nc(-c2cccs2)c1C#N`, the AC50 was 2 µM (active).
In the case of `COc1cc(C2C(C#N)=C(N)N(Nc3ccccc3)C3=C2C(=O)CC(C)(C)C3)ccc1OCc1cccc(F)c1` (centres undefined), the “activity, negative = inhibition” value was -13.1% (inactive).
As to `C=CCn1c(C)cc(C(=O)CN2C(=O)c3ccccc3C2=O)c1C`, the “activity, negative = inhibition” value is 0.647% (inactive).
Take `COc1ccccc1CNC(=O)CCCn1c(=O)c2ccccc2n(CC(=O)NC2CCCC2)c1=O`: the “activity, negative = inhibition” value was 0.328% (inactive).
Take `CC(=O)Nc1ccc(N2C(=O)CC(c3ccccc3)CC2=O)cc1`: the “activity, negative = inhibition” value is -0.528% (inactive).
On to `CC1=NN(C(=O)c2ccncc2)C(=O)[C@@H]1N=Nc1ccc2ccccc2c1`, for which the AC50 was 0.158 µM (active).
As for `CSc1ccc2c(c1)N(CC[C@H]1CCCCN1C)c1ccccc1S2`, the AC50 was 7.94 µM (active).
As to `COc1cc(CNCc2cccs2)ccc1OCC(=O)NC(C)(C)C`, the AC50 is 3.16 µM (active).
Turning to `N#Cc1ccccc1-c1cncnc1NCc1cccnc1`, the AC50 was 0.0631 µM (active).
In the case of `C/C(CCC(=O)OC[C@@H]1O[C@H](C#Cc2ccccc2)C=C[C@@H]1Oc1ccc(C)cc1)=N/OC[C@@H](O)COCc1ccco1`, the activity, negative = inhibition is -4.08% [at 11.4 µM] (inactive).
As to `Cc1nc(SCc2cccc(Oc3ccccc3)c2)n[nH]1`, the AC50 is 17.8 µM (active).
`O=C(/C=C/c1ccc(Cl)cc1)Nc1ccc(N2CCCCC2)cc1`: the “activity, negative = inhibition” value was -7.34% (inactive).
Consider `Cc1cc(C)c(C#N)c(OCC(=O)c2ccc(Br)cc2)n1`, for which the AC50 is 1.26 µM (active).
`COC(=O)c1cccc(C(=O)Nc2ccc(C)cc2)n1`: the AC50 was 1 µM (active).
Consider `Cc1cc(NC(=S)Nc2ccccc2)ccc1Br`, for which the AC50 is 5.62 µM (active).
The same measure, in the same setting: to `N#Cc1ccc(-c2ccc(F)cc2)nc1Sc1ccccc1` belongs 0.891 µM (active); to `FC(F)(F)c1nc(-c2ccncc2)ncc1-c1nnnn1-c1ccccc1`, 25.1 µM (active).
For `O=C(Nc1ccc([N+](=O)[O-])cc1Cl)c1cc(Cl)ccc1O`, the AC50 is 1.26 µM (active).
Regarding `Cc1cc(NCc2ccccn2)ccc1Br`, the AC50 is 4.47 µM (active).
Regarding `COc1cccc(-c2cncnc2NCc2cccs2)c1`, the AC50 was 1.26 µM (active).
As for `CCOC(=O)N1CCN(C(=O)CSCc2ccc(Cl)cc2)CC1`, the AC50 is 6.31 µM (active).
Turning to `N#CC1=C(N)OC2=C(CC/C2=C\c2ccccc2)C1c1ccccc1` (centres undefined), the AC50 is 2.51 µM (active).
Consider `COC(=O)CNC(c1ccccc1Cl)c1cc(Br)ccc1NC(=O)CCN1CCOCC1` (centres undefined), for which the “activity, negative = inhibition” value is -12.6% (inactive).
On to `CCc1nc(SCC(=O)N2CCCc3ccccc32)c2oc3ccccc3c2n1`, for which the AC50 is 1.26 µM (active).
Consider `Cc1cc(C)c(S(=O)(=O)N2CCCCC2)c(C)c1N(C)S(=O)(=O)c1ccccc1`, for which the “activity, negative = inhibition” value is 8.05% (inactive).
With `C1CCN(CC[C@@H]2CCCCN2)CC1`, the activity, negative = inhibition is -7.33% [at 11.4 µM] (inactive).
As to `Cc1cc(-c2ccccc2)[nH]c(=O)c1S(=O)(=O)c1ccc(Cl)cc1`, the “activity, negative = inhibition” value was -18.9% (inactive).
Turning to `NCCc1nc(-c2nc(C(=O)O)cs2)cs1`, the activity, negative = inhibition was -15.8% [at 11.4 µM] (inactive).
Regarding `Cc1cccc(NC(=S)N(CCc2nc3cc(C)c(C)cc3[nH]2)Cc2cccnc2)c1`, the AC50 is 14.1 µM (active).
On to `COc1ccc(CNC(=O)Nc2cccs2)cc1OC`, for which the half-maximal activity concentration (AC50) was 12.6 µM (active).
`O=c1[nH][nH]cc1C=Nc1ccccc1O`: the AC50 was 10 µM (active).
